From PubChem BioAssay (NCATS)
Inconclusive results are not listed. Activity calls are given as the source filed them. Unless noted, calls come from the whole dose curve; as a rule, active = well fitted curve in the direction sought with a large enough effect; inconclusive = small, poorly fitted or top-dose-only effect, or another doubt; inactive = no such curve, though single readings can be large; an effect the other way counts as inactive or inconclusive.

What was measured:
[1] = target: Papain (Carica papaya) (UniProt P00784); assay: Primary qHTS assay for inhibitors of the protease papain (AID 1645873);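 note: papain turnover of Z-FR-AMC read as the AMC fluorescence gain over 10 min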; note: potency is the fitted concentration of half-maximal effect; for activity change, negative = inhibition: % is set by controls: 0 for no effect and ±100 for the full control effect
Papain (Carica papaya), sequence (P00784 whole entry, looked up): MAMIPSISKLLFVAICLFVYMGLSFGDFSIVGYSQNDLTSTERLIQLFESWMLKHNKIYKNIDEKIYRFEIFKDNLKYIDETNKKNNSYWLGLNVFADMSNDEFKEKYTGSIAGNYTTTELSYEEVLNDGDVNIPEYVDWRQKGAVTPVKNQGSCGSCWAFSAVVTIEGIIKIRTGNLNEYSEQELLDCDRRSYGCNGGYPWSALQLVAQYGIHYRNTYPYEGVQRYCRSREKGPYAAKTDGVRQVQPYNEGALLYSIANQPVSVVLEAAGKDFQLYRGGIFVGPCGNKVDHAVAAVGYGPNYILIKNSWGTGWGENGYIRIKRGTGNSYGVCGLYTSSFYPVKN

[2] = target: N-terminal Xaa-Pro-Lys N-methyltransferase 1 (Homo sapiens) (UniProt Q9BV86); assay: Confirmatory qHTS for Inhibitors of N-terminal methyltransferase 1 (NTMT1): MTaseGlo Assay (AID 1645874); note: nearly all actives have a fitted effect of over 65% in size; note: potency is the fitted concentration of half-maximal effect;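 for activity change, negative = inhibition: luminescence from SAH made as NTMT1 methylates SPKRIA peptide using SAM; 0% = DMSO control and -100% = no-enzyme control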
N-terminal Xaa-Pro-Lys N-methyltransferase 1 (Homo sapiens), sequence (Q9BV86 whole entry, looked up): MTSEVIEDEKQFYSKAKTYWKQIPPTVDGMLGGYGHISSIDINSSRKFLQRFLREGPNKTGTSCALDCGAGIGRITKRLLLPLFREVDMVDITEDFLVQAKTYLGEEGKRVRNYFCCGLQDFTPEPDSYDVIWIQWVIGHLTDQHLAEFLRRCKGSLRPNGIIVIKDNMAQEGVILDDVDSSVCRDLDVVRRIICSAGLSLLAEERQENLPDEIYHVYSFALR
Summary of the method: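 SPKRIA peptide at 1 uM was methylated by 125 nM NTMT1 using 100 uM SAM over 30 min at room temperature, following a 15 min compound preincubation. Product SAH was detected luminescently.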

[3] = target: Catechol O-methyltransferase (Homo sapiens) (UniProt P21964); assay: Confirmatory Screen for Target Class Profiling of Small Molecule Inhibitors of Methyltransferases (AID 1745852; calls by dose curve; note: potency is the fitted concentration of half-maximal effect; for activity change, negative = inhibition: % is set by controls: 0 for no effect and ±100 for the full control effect); settings: MTase-Glo luminescence, SAH detection, recombinant enzyme; measured here: COMT max response; stronger effect = lower value
Catechol O-methyltransferase (Homo sapiens), sequence (P21964 whole entry, looked up): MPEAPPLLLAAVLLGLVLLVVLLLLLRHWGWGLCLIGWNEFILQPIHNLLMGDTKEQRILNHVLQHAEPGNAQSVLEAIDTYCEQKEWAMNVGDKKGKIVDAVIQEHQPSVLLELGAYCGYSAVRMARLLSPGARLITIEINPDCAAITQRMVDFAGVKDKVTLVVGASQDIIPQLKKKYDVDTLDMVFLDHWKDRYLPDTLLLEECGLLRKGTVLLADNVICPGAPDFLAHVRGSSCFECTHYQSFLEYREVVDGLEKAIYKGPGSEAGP

[4] = target: Guanidinoacetate N-methyltransferase (Homo sapiens) (UniProt Q14353); assay: as above; settings: MTase-Glo luminescence, SAH detection, recombinant enzyme; activity change, negative = inhibition: at 57.3 µM (top of the series) unless noted
[5] = target: Nicotinamide N-methyltransferase (Homo sapiens) (UniProt P40261); assay: as above; settings: MTase-Glo luminescence, SAH detection, recombinant enzyme; measured here: NNMT max response; stronger effect = lower value
Nicotinamide N-methyltransferase (Homo sapiens), sequence (P40261 whole entry, looked up): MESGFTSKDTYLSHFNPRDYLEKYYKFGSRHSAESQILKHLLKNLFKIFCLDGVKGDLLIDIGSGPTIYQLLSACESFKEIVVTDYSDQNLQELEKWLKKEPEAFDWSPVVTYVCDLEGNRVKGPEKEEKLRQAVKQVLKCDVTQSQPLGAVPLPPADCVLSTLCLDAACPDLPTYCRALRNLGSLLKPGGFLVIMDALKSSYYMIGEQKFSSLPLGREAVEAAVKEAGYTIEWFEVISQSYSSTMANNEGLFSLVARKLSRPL

[6] = target: Phenylethanolamine N-methyltransferase (Homo sapiens) (UniProt P11086); assay: as above; settings: MTase-Glo luminescence, SAH detection, recombinant enzyme; measured here: PNMT max response; stronger effect = lower value
Phenylethanolamine N-methyltransferase (Homo sapiens), sequence (P11086 whole entry, looked up, the tested form may be a part): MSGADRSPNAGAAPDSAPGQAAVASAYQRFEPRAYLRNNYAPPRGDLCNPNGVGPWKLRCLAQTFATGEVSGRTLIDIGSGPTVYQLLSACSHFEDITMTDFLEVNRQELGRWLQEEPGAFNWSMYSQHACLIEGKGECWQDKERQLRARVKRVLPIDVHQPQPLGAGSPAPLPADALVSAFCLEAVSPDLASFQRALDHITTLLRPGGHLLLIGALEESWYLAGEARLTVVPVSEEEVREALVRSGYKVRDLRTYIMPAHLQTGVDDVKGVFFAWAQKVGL

[7] = Primary qHTS for inhibitors of nuclear receptor binding SET domain protein 2 (NSD2) in an isogenic RCH-ACV NSD2 p.E1099K mutant (9B) (AID 1645876); note: nearly all actives have a fitted effect of over 70% in size; note: potency is the fitted concentration of half-maximal effect
[8] = Primary qHTS for inhibitors of nuclear receptor binding SET domain protein 2 (NSD2) in an RCH-ACV wild type WT cells (2C) (AID 1645877); note: nearly all actives have a fitted effect of over 70% in size; note: potency is the fitted concentration of half-maximal effect
[9] = NCATS anti-infectives library activity on HEK293 viability as a counter-qHTS vs the C. elegans viability qHTS (AID 1745854); note: % is set by controls: 0 for no effect and ±100 for the full control effect
Summary of the method: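 Cytotoxicity counter-screen to a worm viability qHTS: CellTiter-Glo luminescence read 10 min after reagent addition. Compounds (final up to 41.7 uM, a 1:5 dilution series) incubated 24 hr at 37C with 1,500 HEK293 cells per well; digitonin control.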

[10] = NCATS anti-infectives library activity on the primary C. elegans qHTS viability assay (AID 1745855; calls by dose curve; note: potency is the fitted concentration of half-maximal effect)
Summary of the method: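 GFP read-out by 488 nm laser cytometry at day 0, 3 and 7, gated on object perimeter, area and peak intensity, scored viability of PE254-GFP-FLuc worms exposed to compound in S medium with bacterial capsules at 21 °C.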

SMILES: O=C1C=CC(=O)C=C1
- Potency [1]: inactive

SMILES: NC(N)=Nc1ccc2[nH]c3c(c2c1)C[C@@]1(O)[C@H]2Cc4ccc(O)c5c4[C@@]1(CCN2CC1CC1)[C@H]3O5
- Potency [1]: inactive
- Potency [2]: inactive

SMILES: CCn1cnc2c(Nc3cccc(Cl)c3)nc(N[C@@H]3CCCC[C@@H]3N)nc21
- Potency [1]: inactive
- activity [3]: 7.4%
- activity change, negative = inhibition [4]: 4.82%
- activity [5]: -17.5%
- activity [6]: 1.09%

SMILES: N#C/C(=C/c1ccc(O)c(O)c1)C(N)=S
- Potency [1]: inactive
- Potency [7]: 8.2 µM (active)
- Potency [8]: 9.2 µM (active)
- activity [3]: 52.2%
- activity change, negative = inhibition [4]: -6.16%
- activity [5]: -5.97%
- activity [6]: 1.47%

SMILES: Cc1sc2ccccc2c1CC1=NCCN1
- Potency [1]: 28.2 µM (active)
- activity [3]: 6.03%
- activity change, negative = inhibition [4]: 4.23%
- activity [5]: -6.99%
- activity [6]: -30.1%

SMILES: NC(=O)c1cc(N2CC2)c([N+](=O)[O-])cc1[N+](=O)[O-]
- Potency [1]: inactive

SMILES: CCCCCCCCCCCCCC(=O)O[C@@H]1[C@@H](C)[C@@]2(O)[C@@H](C=C(CO)C[C@@]3(O)C(=O)C(C)=C[C@@H]23)C2C(C)(C)[C@@]21OC(C)=O (some centres undefined)
- Potency [1]: inactive

SMILES: NC(=O)CI
- Potency [1]: inactive
- Potency [2]: 12.3 µM (active)
- activity [3]: -3.06%
- activity change, negative = inhibition [4]: 0.112%
- activity [5]: -21.3%
- activity [6]: -8.06%

SMILES: NCCc1ccc(S(=O)(=O)F)cc1
- Potency [1]: inactive
- outcome [9]: inactive

SMILES: Cc1[nH]c2ccc(O)cc2c1CCN
- Potency [1]: inactive

SMILES: CCCN1CCC[C@@H](c2cccc(O)c2)C1
- Potency [1]: inactive
- activity [3]: 4.08%
- activity change, negative = inhibition [4]: 1.62%
- activity [5]: 0.9%
- activity [6]: 6.74%

SMILES: NNC(N)=O
- Potency [1]: inactive

SMILES: CC(N)c1cccc(Cl)c1Cl (centres undefined)
- Potency [1]: inactive
- activity [3]: 3.38%
- activity change, negative = inhibition [4]: 5.58%
- activity [5]: -1.94%
- activity [6]: -98.4%

SMILES: CO[C@H]1CC=C2CCN3CCC4=C(CC(=O)OC4)[C@]23C1
- Potency [1]: inactive

SMILES: C=C[C@H]1CN2CC[C@H]1C[C@@H]2[C@@H](O)c1ccnc2ccccc12
- Potency [7]: inactive

SMILES: CCCN1CCc2cccc3c2[C@H]1Cc1ccc(O)c(O)c1-3
- Potency [1]: inactive
- activity [3]: 4.79%
- activity change, negative = inhibition [4]: 5.72%
- activity [5]: -3.62%
- activity [6]: 6.46%

SMILES: CN(N=O)c1cc(O)ccc1O
- Potency [1]: inactive
- activity [3]: -96.7%
- Potency [4]: 24.3 µM (active)
- activity [5]: -67.2%
- activity [6]: -42.7%

SMILES: CC(C)NP(=O)(NC(C)C)OP(=O)(NC(C)C)NC(C)C
- Potency [1]: inactive

SMILES: CCCN(CCC)CCc1ccc(O)c(O)c1
- Potency [1]: inactive
- activity [3]: 153%
- activity change, negative = inhibition [4]: 6.88%
- activity [5]: -2.74%
- activity [6]: -0.0665%

SMILES: NCC(O)c1cc(O)c(O)cc1F (centres undefined)
- Potency [1]: inactive
- activity [3]: 129%
- activity change, negative = inhibition [4]: 4.77%
- activity [5]: -1.34%
- activity [6]: 31.6%

SMILES: O=C(N1CCOCC1)N1CCN(c2ccc(Cl)cc2)CC1
- Potency [7]: inactive

SMILES: CCCN1CC[C@@H]2c3cc(O)ccc3CC[C@@H]21
- Potency [1]: inactive
- activity [3]: 1.91%
- activity change, negative = inhibition [4]: 0.453%
- activity [5]: -3.17%
- activity [6]: -0.789%

SMILES: Ic1ccccc1CNC1C2CCN(CC2)C1C(c1ccccc1)c1ccccc1 (centres undefined)
- Potency [1]: inactive

SMILES: CN1CCc2cc(O)cc3c2[C@H]1Cc1ccc(O)c(O)c1-3
- Potency [1]: inactive
- activity [3]: -101%
- activity change, negative = inhibition [4]: -1.59%
- activity [5]: -4.5%
- activity [6]: -1.47%

SMILES: CC(C)(C)c1cc(C=C(C#N)C#N)cc(C(C)(C)C)c1O
- Potency [1]: inactive
- Potency [2]: 38.8 µM (active)
- activity [3]: -14.8%
- activity change, negative = inhibition [4]: -1.85%
- activity [5]: -20.4%
- activity [6]: -25.9%
- Potency [10]: 0.29 µM (active)

SMILES: CN1CCC[C@@H]1Cc1c[nH]c2ccc(Nc3ncccc3[N+](=O)[O-])cc12
- Potency [1]: inactive
- Potency [7]: inactive
- Potency [8]: inactive
- activity [3]: 3.7%
- activity change, negative = inhibition [4]: 2.94%
- activity [5]: -4.11%
- activity [6]: 3.35%

SMILES: CC(=O)c1c(O)c(C)c(O)c(Cc2c(O)c3c(c(C(=O)/C=C/c4ccccc4)c2O)OC(C)(C)C=C3)c1O
- Potency [1]: inactive
- Potency [7]: inactive

SMILES: c1ccc2cc(CC3=NCCN3)ccc2c1
- Potency [1]: inactive
- activity [3]: 5%
- activity change, negative = inhibition [4]: 3.5%
- activity [5]: 0.294%
- activity [6]: 4.14%

SMILES: C[N+](C)(C)CCOC(=O)CBr
- Potency [1]: inactive

SMILES: COc1ccccc1CN[C@H]1C2CCN(CC2)[C@H]1C(c1ccccc1)c1ccccc1
- Potency [7]: inactive

SMILES: CN1CC[C@@]2(C)c3cc(O)ccc3N(C)C12 (some centres undefined)
- Potency [1]: inactive
- activity [3]: -27.2%
- Potency [4]: 24.3 µM (active)
- activity [5]: -23.6%
- activity [6]: -16.3%

SMILES: OCc1cnc[nH]1
- Potency [1]: inactive

SMILES: NC(CCCCCP(=O)(O)O)C(=O)O (centres undefined)
- Potency [1]: inactive

SMILES: C=CCN1C[C@@H](C)N([C@H](c2ccc(C(=O)N(CC)CC)cc2)c2cccc(OC)c2)C[C@@H]1C
- Potency [1]: inactive

SMILES: CC12CCC3C(CCC4(O)CC(O)CCC34C=O)C1(O)CCC2C1=CC(=O)OC1 (centres undefined)
- Potency [7]: 0.258 µM (active)
